In PubChem BioAssay:
Records with an inconclusive call do not appear. The source made the active and inactive calls.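 How the source made its calls, unless noted: active means normalized viability below 100% at a tested concentration; inactive means the rest.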

Tests used:
[1] = growth inhibition of DIPG glioma cells, dose response, cell-based, JHH-DIPG-1, MIPE4.0, CellTiter-Glo, qHTS (AID 1347062; cut-off not given, nearly all actives have AC50 up to about 27 µM;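 on AC50: cells exposed to compound for two days before readout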); conditions: JHH-DIPG-1 viability, CellTiter-Glo ATP luminescence
[2] = growth inhibition of DIPG glioma cells, dose response, cell-based, SU-DIPG-IV, MIPE4.0, CellTiter-Glo, qHTS (AID 1347063; cut-off not given, nearly all actives have AC50 up to about 30 µM;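 further: compound exposure lasted 48 hours before the viability readout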); conditions: SU-DIPG-IV viability, CellTiter-Glo ATP luminescence
[3] = SU-DIPG-VI glioma cell viability, MIPE4.0 library, CellTiter-Glo luminescence, qHTS (AID 1347066; cut-off not given, nearly all actives have AC50 up to about 30 µM;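 further: cells exposed to compound for 48 hours before readout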); conditions: CellTiter-Glo ATP luminescence
[4] = growth inhibition of DIPG glioma cells, dose response, cell-based, SU-DIPG-XIII, MIPE4.0, CellTiter-Glo, qHTS (AID 1347061; cut-off not given, nearly all actives have AC50 up to about 37 µM;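 further: cells exposed to compound for 48 hours before readout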); conditions: SU-DIPG-XIII viability, CellTiter-Glo ATP luminescence
[5] = sensitizers of A549 cells to miR-34 induction, primary screen, imaging, A549 dox-inducible miR-34, nuclei and caspase counts (AID 1347080;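 active means compounds whose cell count with miR-34 switched on is under 0.7 times the count with it off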); conditions: A549 miR-34 inducible, Hoechst nuclei count, 48 h
[6] = survival rescue of mitochondrial mutant cells in low glucose, primary screen, MELAS cybrids, Rieske KO mouse fibroblasts, CellTiter-Glo (AID 1508586;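 active means mean z-score across replicates of 1.96 or higher in either the MELAS or the Rieske mutant cell line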;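 further: z relative to plate mean and SD of compound and empty wells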)
[7] = growth inhibition of DIPG glioma cells, dose response, cell-based, SU-DIPG-XIII, MIPE5.0, CellTiter-Glo, qHTS (AID 1347064; cut-off not given, nearly all actives have AC50 up to about 23 µM;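 on AC50: cells exposed to compound for 48 hours before the viability read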); conditions: SU-DIPG-XIII viability, CellTiter-Glo ATP luminescence
[8] = JHH-DIPG-1 glioma cell viability, MIPE5.0 library, CellTiter-Glo luminescence, qHTS (AID 1347067; cut-off not given, nearly all actives have AC50 up to about 26 µM;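 further: cells exposed to compound for 48 hours before readout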); conditions: JHH-DIPG-1 glioma viability, CellTiter-Glo ATP luminescence
[9] = SU-DIPG-XXV glioma cell viability, MIPE5.0 library, qHTS (AID 1347068; cut-off not given, nearly all actives have IC50 up to about 30 µM;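 on IC50: cells exposed to compound for 48 hours before viability readout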)
[10] = ovarian cancer cell viability with rucaparib, profiling panel, oncology-focused library, rucaparib conditional (AID 1508598); conditions: patient-derived ovarian cancer cells, CellTiter-Glo viability, 144 h, stronger effect = lower value
[11] = viability loss in pontine glioma line – cell-based, SU-DIPG-XXV, MIPE5.0, CellTiter-Glo, qHTS, dose response (AID 1347065; cut-off not given, nearly all actives have AC50 up to about 26 µM;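 further: cells exposed to compound for 48 hours before ATP readout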); conditions: CellTiter-Glo ATP luminescence
[12] = viability rescue of complex I mutant cybrids, primary screen, cell-based, galactose medium, ATP luminescence (AID 1645843;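 active means z-score of at least 1.8 in each of two replicates, scored against plate mean and spread of sample wells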;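 further: positive z means more ATP and so rescue of galactose-driven cybrid death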); conditions: complex I mutant cybrid cells, 72 h, stronger effect = higher value
[13] = stronger effect = lower value, cell number ratio, induced over uninduced
[14] = measured here: relative caspase fold change +Dox/-Dox
[15] = measured here: total cells with miR-34 induction, stronger effect = lower value
[16] = measured here: total cells without miR-34 induction
[17] = MELAS cybrid survival, CellTiter-Glo 48 h, stronger effect = higher value
[18] = Rieske KO mouse fibroblast survival, CellTiter-Glo 72 h

CCC(=O)OC1CCC2C3CCC4=CC(=O)CC[C@@]4(C)C3CC[C@]12C (some centres not stated)
inactive: outcome [1] | outcome [2] | outcome [3]

C1=C2CCCN[C@H]2[C@@H]2C[C@H]1[C@H]1CCCCN1C2
1.03: fold change [5, 14]
inactive: outcome [4] | outcome [1] | outcome [2] | outcome [3] | fold change [5, 13] 0.948 | z-score [6, 17] -0.38
0.546: z-score [6, 18]
10000: cell count [5, 15]
10600: cell count [5, 16]

COc1cccc2c1[C@]13CCN(CC4CC4)[C@H](C2)[C@]1(OC)CCC(=O)C3
inactive: outcome [4] | outcome [1] | outcome [3]

Cc1c(N)nc([C@H](CC(N)=O)NC[C@@H](N)C(N)=O)nc1C(=O)N[C@H](C(=O)N[C@@H](C)[C@H](O)[C@@H](C)C(=O)N[C@@H](C(=O)NCCc1nc(-c2nc(C(=O)NCCC[S+](C)C)cs2)cs1)[C@@H](C)O)C(O[C@H]1O[C@H](CO)[C@H](O)[C@@H](O)[C@H]1O[C@H]1O[C@H](CO)[C@@H](O)[C@H](OC(N)=O)[C@@H]1O)c1cnc[nH]1 (some centres not stated)
active: AC50 [2] 1870 nM | viability ([10]; at 0.00122 µM, OCI-P5x cells, without rucaparib) 97.2% | viability ([10]; at 0.00488 µM, OCI-P5x cells, with rucaparib 20 µM, 100% = cells with rucaparib alone) 96% | viability ([10]; at 0.00488 µM, OCI-P5x cells, without rucaparib) 94.3% | viability ([10]; at 0.0195 µM, OCI-C5x cells, without rucaparib) 90.7% | viability ([10]; at 0.0195 µM, OCI-P5x cells, with rucaparib 20 µM, 100% = cells with rucaparib alone) 88.2% | viability ([10]; at 0.0195 µM, OCI-P5x cells, without rucaparib) 84.4% | viability ([10]; at 0.0781 µM, OCI-C5x cells, without rucaparib) 95% | viability ([10]; at 0.0781 µM, OCI-P5x cells, with rucaparib 20 µM, 100% = cells with rucaparib alone) 94.6% | viability ([10]; at 0.0781 µM, OCI-P5x cells, without rucaparib) 85.9% | viability ([10]; at 0.313 µM, OCI-C5x cells, with rucaparib 10 µM, 100% = cells with rucaparib alone) 86.7% | viability ([10]; at 0.313 µM, OCI-C5x cells, without rucaparib) 84.5% | viability ([10]; at 0.313 µM, OCI-P5x cells, with rucaparib 20 µM, 100% = cells with rucaparib alone) 76.8% | viability ([10]; at 0.313 µM, OCI-P5x cells, without rucaparib) 57.6% | viability ([10]; at 1.25 µM, OCI-C5x cells, with rucaparib 10 µM, 100% = cells with rucaparib alone) 74.8% | viability ([10]; at 1.25 µM, OCI-C5x cells, without rucaparib) 69.9% | viability ([10]; at 1.25 µM, OCI-P5x cells, with rucaparib 20 µM, 100% = cells with rucaparib alone) 62.8% | viability ([10]; at 1.25 µM, OCI-P5x cells, without rucaparib) 39.3% | viability ([10]; at 5 µM, OCI-C5x cells, with rucaparib 10 µM, 100% = cells with rucaparib alone) 53.8% | viability ([10]; at 5 µM, OCI-C5x cells, without rucaparib) 47.2% | viability ([10]; at 5 µM, OCI-P5x cells, with rucaparib 20 µM, 100% = cells with rucaparib alone) 39.6% | viability ([10]; at 5 µM, OCI-P5x cells, without rucaparib) 21.3%
inactive: outcome [4] | outcome [1] | outcome [7] | outcome [3] | outcome [8] | outcome [9] | viability ([10]; at 0.000305 µM, OCI-C5x cells, with rucaparib 10 µM, 100% = cells with rucaparib alone) 106% | viability ([10]; at 0.000305 µM, OCI-C5x cells, without rucaparib) 102% | viability ([10]; at 0.000305 µM, OCI-P5x cells, with rucaparib 20 µM, 100% = cells with rucaparib alone) 109% | viability ([10]; at 0.000305 µM, OCI-P5x cells, without rucaparib) 102% | viability ([10]; at 0.00122 µM, OCI-C5x cells, with rucaparib 10 µM, 100% = cells with rucaparib alone) 109% | viability ([10]; at 0.00122 µM, OCI-C5x cells, without rucaparib) 107% | viability ([10]; at 0.00122 µM, OCI-P5x cells, with rucaparib 20 µM, 100% = cells with rucaparib alone) 106% | viability ([10]; at 0.00488 µM, OCI-C5x cells, with rucaparib 10 µM, 100% = cells with rucaparib alone) 120% | viability ([10]; at 0.00488 µM, OCI-C5x cells, without rucaparib) 100% | viability ([10]; at 0.0195 µM, OCI-C5x cells, with rucaparib 10 µM, 100% = cells with rucaparib alone) 104% | viability ([10]; at 0.0781 µM, OCI-C5x cells, with rucaparib 10 µM, 100% = cells with rucaparib alone) 103%

CC(C)(O)C(=O)Nc1ccc([N+](=O)[O-])c(C(F)(F)F)c1
active: AC50 [4] 11800 nM
inactive: outcome [7] | outcome [3] | outcome [9]

O=[N+]([O-])c1ncc[nH]1
7870: cell count [5, 15]
0.743: z-score [6, 18]
0.789: fold change [5, 14]
inactive: outcome [4] | outcome [1] | outcome [2] | outcome [3] | fold change ([5]; stronger effect = lower value) 0.87 | z-score [6, 17] -0.216
9040: cell count [5, 16]

CO[C@H]1CCC(O[C@H]2C[C@H]([C@]3(C)CC[C@]4(C[C@H](O)[C@@H](C)[C@@H]([C@@H](C)/C=C(\C)C(=O)[C@H](C)C[C@H](C)C(=O)O)O4)O3)O[C@]3(O[C@@H]([C@H]4O[C@@](O)(CO)[C@H](C)C[C@@H]4C)C[C@@H]3C)[C@@H]2C)O[C@@H]1C (some centres not stated)
active: AC50 [4] 3320 nM | AC50 [1] 1480 nM | AC50 [7] 1660 nM | AC50 [11] 742 nM | AC50 [3] 526 nM | AC50 [8] 742 nM | IC50 [9] 934 nM

C[C@@H]1O[C@@H](O[C@@H]2C=C3CC[C@H]4[C@@H](CC[C@]5(C)[C@H](c6ccc(=O)oc6)CC[C@@]45O)[C@@]3(C)CC2)[C@H](O)[C@H](O)[C@@H]1O
active: AC50 [4] 9.35 nM | AC50 [1] 4.69 nM | AC50 [2] 20.9 nM | AC50 [3] 7.43 nM

C[C@H]([C@H](O)CCC(C)(C)O)[C@H]1CC[C@@]2(O)C3=CC(=O)[C@@H]4C[C@@H](O)[C@@H](O)C[C@]4(C)[C@H]3CC[C@]12C
inactive: outcome [4] | outcome [1] | outcome [2] | outcome [3]

C[C@](O)(CS(=O)(=O)c1ccc(F)cc1)C(=O)Nc1ccc(C#N)c(C(F)(F)F)c1
9190: cell count [5, 16]
0.512: fold change [5, 14]
-0.102: z-score [6, 18]
active: AC50 [1] 2350 nM | AC50 [2] 1660 nM
inactive: fold change ([5]; stronger effect = lower value) 0.814 | z-score [6, 17] 0.389 | z-score [12] -0.71
7480: cell count [5, 15]

COc1ccc(CC2NCCc3cc(OC)c(OC)cc32)cc1OC (configuration not stated)
inactive: outcome [4] | outcome [2] | outcome [3] | fold change [5, 13] 0.988 | z-score [6, 17] -0.321
0.746: fold change [5, 14]
9220: cell count [5, 15]
9330: cell count [5, 16]
0.618: z-score [6, 18]
